These results are taken from publication PMC6212790, “How bacterial xenogeneic silencer rok distinguishes foreign from self DNA in its resident genome”.

The full ranking holds about 33,000 sequences; the median of “e-score” is about -0.037, and the highest 2% start at about 0.34. The sample as a whole holds a higher share of the highest values than the screen did.

This assay addresses T1, GST-Rok (full length) (Bacillus subtilis subsp. subtilis str. …, UniProt O34857 1-191).
T1 sequence: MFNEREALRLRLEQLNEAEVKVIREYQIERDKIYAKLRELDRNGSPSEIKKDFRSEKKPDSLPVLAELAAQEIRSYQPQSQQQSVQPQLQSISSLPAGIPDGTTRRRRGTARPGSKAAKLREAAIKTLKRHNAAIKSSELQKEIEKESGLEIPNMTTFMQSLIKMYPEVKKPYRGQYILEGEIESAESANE
Description: protein binding microarray; Rok is a gene silencer of Bacillus subtilis; high values mean tight binding. Conditions: protein: recombinant; tags: GST (pTH5325, pDEST15-Magic modified); dsDNA, one strand shown. Summed up: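 Each has a 25-mer constant primer and a 35-mer variable part from a de Bruijn sequence of order 10, covering every non-palindromic 8-mer at least 32 times (palindromic 16). Preference for each 8-mer is given as a rank-based, unitless enrichment score (E-score). Its range runs from 0.5 (most favored) to −0.5 (most disfavored).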
On to AGCGAGCA, for which the binding signal came to -0.18 E-score.

Take AATACATG: the binding signal is 0.108 E-score.

Take GATCTACA: the binding signal worked out at 0.369 E-score.

Take CATAGCCG: the binding signal was determined as -0.0675 E-score.

Take GTAATGTA: the binding signal amounted to 0.364 E-score.

Regarding AGAAAATA, the binding signal is 0.328 E-score.

In the case of CACCAGTA, the binding signal turned out to be -0.00869 E-score.

ACTTTTAC: the binding signal is 0.224 E-score.

On to CCGCTGAC, for which the binding signal came to -0.15 E-score.

Turning to ATTGGCTC, the binding signal was found to be -0.0706 E-score.

As to AACTACCT, the binding signal is 0.416 E-score.

In the case of CAATACGA, the binding signal was 0.00373 E-score.

On to ATTGTACC, for which the binding signal was 0.239 E-score.

On to AACGTTAC, for which the binding signal is -0.0148 E-score.

With GTAGATAA, the binding signal was 0.407 E-score.

For the sequence GGTAGCTA, the binding signal was 0.341 E-score.

For GGTAATTA, the binding signal came to 0.375 E-score.

Consider CCCGGCCG, for which the binding signal came to -0.162 E-score.

For AAATATCC, the binding signal came to 0.127 E-score.

As for AAGGGTTA, the binding signal was -0.101 E-score.

Regarding AAGTCCCG, the binding signal stood at -0.14 E-score.

Consider ACAAAATC, for which the binding signal is -0.0365 E-score.

For AACATACT, the binding signal amounted to 0.136 E-score.

As to ATACTTAA, the binding signal came out at 0.0668 E-score.

Regarding GCTCTACA, the binding signal was -0.114 E-score.

For the sequence CATATAGG, the binding signal stood at 0.175 E-score.

For CTAAGCCA, the binding signal stood at 0.0287 E-score.

With ACGCAGAG, the binding signal is -0.119 E-score.

For the sequence AATACTTC, the binding signal was determined as 0.235 E-score.

As to CCTGCGAA, the binding signal was -0.196 E-score.

CAGTAGAG: the binding signal came out at 0.142 E-score.

For the sequence ACTAAAAC, the binding signal was 0.303 E-score.

ACAAATTC: the binding signal was 0.238 E-score.

In the case of ATCAATGA, the binding signal was 0.0966 E-score.

Consider ACTTACCT, for which the binding signal is 0.0398 E-score.

In the case of ATATACAA, the binding signal was determined as 0.389 E-score.

As for AATGGGTA, the binding signal is 0.289 E-score.

For ATATAAAT, the binding signal was found to be 0.422 E-score.

As to GGTCTAAA, the binding signal is 0.0268 E-score.

On to AGTAGAAT, for which the binding signal came out at 0.42 E-score.

As to AGGTATAA, the binding signal is 0.322 E-score.

For the sequence AACTAATG, the binding signal was determined as 0.339 E-score.

Turning to AGCGGTAG, the binding signal is 0.34 E-score.

Regarding AGATCTAG, the binding signal turned out to be 0.167 E-score.

Take GCGGTAGC: the binding signal came out at 0.0476 E-score.

In the case of CTAAAAAC, the binding signal was found to be 0.082 E-score.

Take CCTATGAA: the binding signal was -0.0665 E-score.

With GAGAACTA, the binding signal was 0.326 E-score.

For GAAACTTC, the binding signal was 0.224 E-score.

In the case of ACCAGTAT, the binding signal is 0.255 E-score.

AAGTGACG: the binding signal is 0.0469 E-score.

Take AGTATCTA: the binding signal amounted to 0.343 E-score.

As for ACAATCTA, the binding signal is 0.283 E-score.

For the sequence CGGTAGAC, the binding signal worked out at -0.0961 E-score.

For AAAAACTA, the binding signal amounted to 0.417 E-score.

As to GTAGAAAC, the binding signal came out at 0.427 E-score.

As for GTATCCTA, the binding signal is 0.13 E-score.

Take ACATGTAT: the binding signal is 0.167 E-score.

For the sequence AGGAAGTA, the binding signal was 0.0966 E-score.

As to GGAAATAC, the binding signal was 0.101 E-score.

Turning to CGTGCGGA, the binding signal was -0.0584 E-score.

With CGATAGTC, the binding signal was -0.0533 E-score.

Turning to CTCTATTA, the binding signal was 0.0982 E-score.

Consider ATAATATC, for which the binding signal was 0.274 E-score.

Turning to ATTAACAG, the binding signal was found to be 0.0334 E-score.

ACCTACTA: the binding signal was 0.372 E-score.

Regarding TATACATA, the binding signal came to 0.37 E-score.

For TAGCTATA, the binding signal came out at 0.346 E-score.

Regarding ATAGTTAG, the binding signal came out at 0.319 E-score.

As to AACCTCAC, the binding signal turned out to be -0.146 E-score.

Turning to TCCACAAA, the binding signal came to 0.0863 E-score.

In the case of ACCGGACT, the binding signal was -0.00817 E-score.

As to AGTGGAGG, the binding signal is -0.0535 E-score.

On to ATAATTCA, for which the binding signal is 0.21 E-score.

In the case of CACAAATG, the binding signal is -0.0865 E-score.

On to CCTAGTAG, for which the binding signal was 0.233 E-score.

Consider GAATTTAA, for which the binding signal was 0.0678 E-score.

GTTCTCAA: the binding signal was 0.0738 E-score.

For the sequence ATTCGAAT, the binding signal was 0.342 E-score.

With TAAACCTA, the binding signal worked out at 0.181 E-score.

Take AGGCCTCA: the binding signal came to -0.155 E-score.

Consider AGTTCTAC, for which the binding signal was 0.383 E-score.

For CTCTATCA, the binding signal was found to be -0.0321 E-score.

Turning to CAATAGTG, the binding signal was found to be 0.287 E-score.

On to GGAGCAGA, for which the binding signal worked out at -0.132 E-score.

Consider AAGTAGAA, for which the binding signal came to 0.305 E-score.

With ATAGGTAA, the binding signal is 0.223 E-score.

As for CACTTTAG, the binding signal is -0.146 E-score.

Turning to GGCATTAA, the binding signal came out at -0.00985 E-score.

Consider CTTATACA, for which the binding signal came to 0.283 E-score.

On to GCGTACTA, for which the binding signal is 0.082 E-score.

CTAGATAG: the binding signal stood at 0.346 E-score.

For AGCTACTG, the binding signal was 0.294 E-score.

Turning to ACGCTCCT, the binding signal is -0.000812 E-score.

Take GGCTATCA: the binding signal turned out to be -0.0678 E-score.

As for ACTAGTTC, the binding signal amounted to 0.329 E-score.

Consider AATAATAC, for which the binding signal worked out at 0.332 E-score.

As for CTTTTATC, the binding signal amounted to 0.118 E-score.

Regarding CGGTAAAA, the binding signal came out at 0.278 E-score.

On to ACTATAGC, for which the binding signal turned out to be 0.164 E-score.

For the sequence CTTGTTTC, the binding signal was found to be 0.0903 E-score.

Take ACAACTAT: the binding signal was determined as 0.33 E-score.

Regarding GGGAAGTA, the binding signal stood at 0.17 E-score.

With CCTCACCG, the binding signal is -0.0671 E-score.

For the sequence GGAATATA, the binding signal came out at 0.366 E-score.

CAACTAAA: the binding signal came out at 0.249 E-score.

Turning to AATAAGAA, the binding signal came out at 0.209 E-score.

TAATAGCA: the binding signal was found to be 0.257 E-score.

On to ATGGTATG, for which the binding signal was 0.0823 E-score.

Regarding CTTACAAG, the binding signal is -0.114 E-score.
